Data from PubChem BioAssay.
The source made the active and inactive calls.

What was measured:
[1] = small molecules captured by biotinylated probe aFSTL3 – biochemical, small-molecule microarray, fluorescence 635/667, stem cell growth factor project, primary screen (AID 1064); conditions: higher = more signal;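 further: measures binding of the biotinylated anti-FSTL3 antibody to printed compounds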
[2] = binders from COS7 lysate, DM2A8 probe, primary screen, torsin A project, cell lysate, small-molecule microarray, fluorescence 635/667 (AID 1065); conditions: higher = more signal, COS7 lysate expressing mutant human TOR1A
[3] = small molecules captured by biotinylated probe aFGF2 – biochemical, small-molecule microarray, fluorescence 635/667, stem cell growth factor project, primary screen (AID 1067); conditions: higher = more signal;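 further: measures binding of biotinylated aFGF2 protein to printed compounds on slides; z-score merges feature fluorescence and signal-to-noise across triplicate slides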
[4] = small molecules captured by biotinylated probe aFGF10 – biochemical, small-molecule microarray, fluorescence 635/667, stem cell growth factor project, primary screen (AID 1071); conditions: higher = more signal;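 further: score merges 667 nm spot intensity and signal to noise from triplicate slides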
[5] = target: Neurogenic locus notch homolog protein 2 (Homo sapiens) (UniProt Q04721); experiment: small molecules binding Notch2 protein – biochemical, small-molecule microarray, 635 nm fluorescence, stem cell growth factors, primary screen (AID 1073); conditions: higher = more signal
Sequence of Neurogenic locus notch homolog protein 2 (Homo sapiens) (Q04721 whole entry, looked up, canonical isoform): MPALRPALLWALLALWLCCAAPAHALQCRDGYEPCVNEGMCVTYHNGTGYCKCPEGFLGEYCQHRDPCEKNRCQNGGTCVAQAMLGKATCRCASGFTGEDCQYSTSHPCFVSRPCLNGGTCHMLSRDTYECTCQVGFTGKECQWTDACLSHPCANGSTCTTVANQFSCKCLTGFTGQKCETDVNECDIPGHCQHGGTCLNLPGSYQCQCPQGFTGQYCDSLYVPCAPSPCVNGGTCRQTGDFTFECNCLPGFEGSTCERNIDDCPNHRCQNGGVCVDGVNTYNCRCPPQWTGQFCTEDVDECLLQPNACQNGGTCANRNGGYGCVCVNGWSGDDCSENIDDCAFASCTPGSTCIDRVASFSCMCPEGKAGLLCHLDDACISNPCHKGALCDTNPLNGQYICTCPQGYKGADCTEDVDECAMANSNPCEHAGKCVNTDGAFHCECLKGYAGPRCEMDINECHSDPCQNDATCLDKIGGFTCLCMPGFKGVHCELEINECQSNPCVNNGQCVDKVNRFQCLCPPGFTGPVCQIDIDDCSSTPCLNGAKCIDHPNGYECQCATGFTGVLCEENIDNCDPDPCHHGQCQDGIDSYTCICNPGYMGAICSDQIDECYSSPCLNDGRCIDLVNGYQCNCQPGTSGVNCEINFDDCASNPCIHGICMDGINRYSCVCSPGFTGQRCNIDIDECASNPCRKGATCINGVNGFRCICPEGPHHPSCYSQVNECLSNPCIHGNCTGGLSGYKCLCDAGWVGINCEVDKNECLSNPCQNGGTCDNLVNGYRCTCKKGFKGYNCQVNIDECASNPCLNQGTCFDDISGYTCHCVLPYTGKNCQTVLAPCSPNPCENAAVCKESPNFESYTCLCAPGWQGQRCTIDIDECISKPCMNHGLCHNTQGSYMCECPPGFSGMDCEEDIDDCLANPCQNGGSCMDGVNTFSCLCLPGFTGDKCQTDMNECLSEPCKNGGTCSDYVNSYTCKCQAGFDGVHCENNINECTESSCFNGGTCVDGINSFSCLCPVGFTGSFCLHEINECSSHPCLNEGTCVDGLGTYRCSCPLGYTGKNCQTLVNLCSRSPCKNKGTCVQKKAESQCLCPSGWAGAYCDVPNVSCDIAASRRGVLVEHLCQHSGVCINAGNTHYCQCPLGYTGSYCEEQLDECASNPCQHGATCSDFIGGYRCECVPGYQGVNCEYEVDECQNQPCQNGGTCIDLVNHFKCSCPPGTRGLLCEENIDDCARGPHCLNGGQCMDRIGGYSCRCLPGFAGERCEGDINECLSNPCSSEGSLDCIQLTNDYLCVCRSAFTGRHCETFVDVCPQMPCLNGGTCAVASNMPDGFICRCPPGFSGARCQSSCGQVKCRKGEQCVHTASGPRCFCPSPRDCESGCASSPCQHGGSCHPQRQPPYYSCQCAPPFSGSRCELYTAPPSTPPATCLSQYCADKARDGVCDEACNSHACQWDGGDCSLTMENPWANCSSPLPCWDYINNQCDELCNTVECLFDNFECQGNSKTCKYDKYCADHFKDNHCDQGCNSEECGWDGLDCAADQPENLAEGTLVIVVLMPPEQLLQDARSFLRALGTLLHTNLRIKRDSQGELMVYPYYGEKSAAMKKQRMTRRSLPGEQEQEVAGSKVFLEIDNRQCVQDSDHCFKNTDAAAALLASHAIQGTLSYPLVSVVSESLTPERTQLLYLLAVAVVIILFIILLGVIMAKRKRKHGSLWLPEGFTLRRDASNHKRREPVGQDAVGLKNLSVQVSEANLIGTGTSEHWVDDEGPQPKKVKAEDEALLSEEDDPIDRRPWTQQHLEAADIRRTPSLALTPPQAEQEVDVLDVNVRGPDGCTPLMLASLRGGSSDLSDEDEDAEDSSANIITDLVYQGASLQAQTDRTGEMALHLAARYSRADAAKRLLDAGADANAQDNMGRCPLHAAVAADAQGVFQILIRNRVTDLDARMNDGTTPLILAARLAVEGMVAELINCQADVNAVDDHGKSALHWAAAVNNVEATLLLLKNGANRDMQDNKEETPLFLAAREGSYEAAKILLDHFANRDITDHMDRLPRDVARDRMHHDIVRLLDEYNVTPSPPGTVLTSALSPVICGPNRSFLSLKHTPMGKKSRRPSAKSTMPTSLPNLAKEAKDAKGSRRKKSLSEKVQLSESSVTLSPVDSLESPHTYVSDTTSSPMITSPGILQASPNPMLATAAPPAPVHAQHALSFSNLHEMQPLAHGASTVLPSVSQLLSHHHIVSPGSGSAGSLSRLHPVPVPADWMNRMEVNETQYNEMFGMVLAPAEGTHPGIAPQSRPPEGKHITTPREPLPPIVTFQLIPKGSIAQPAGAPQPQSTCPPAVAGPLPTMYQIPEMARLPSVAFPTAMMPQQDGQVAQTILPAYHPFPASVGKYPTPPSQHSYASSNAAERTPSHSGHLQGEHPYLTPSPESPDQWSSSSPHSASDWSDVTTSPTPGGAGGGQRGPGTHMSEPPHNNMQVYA

[6] = target: Pro-neuregulin-1, membrane-bound isoform (Homo sapiens) (UniProt Q02297); experiment: small molecules binding neuregulin-1 protein – biochemical, small-molecule microarray, fluorescence 635/667, psychiatric disease protein project, primary screen (AID 1075); conditions: NRG1 binding, 635 nm fluorescence, higher = more signal;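 further: score combines 667 nm spot fluorescence with signal to noise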
Sequence of Pro-neuregulin-1, membrane-bound isoform (Homo sapiens) (Q02297 whole entry, looked up, the tested form may be a part, canonical isoform): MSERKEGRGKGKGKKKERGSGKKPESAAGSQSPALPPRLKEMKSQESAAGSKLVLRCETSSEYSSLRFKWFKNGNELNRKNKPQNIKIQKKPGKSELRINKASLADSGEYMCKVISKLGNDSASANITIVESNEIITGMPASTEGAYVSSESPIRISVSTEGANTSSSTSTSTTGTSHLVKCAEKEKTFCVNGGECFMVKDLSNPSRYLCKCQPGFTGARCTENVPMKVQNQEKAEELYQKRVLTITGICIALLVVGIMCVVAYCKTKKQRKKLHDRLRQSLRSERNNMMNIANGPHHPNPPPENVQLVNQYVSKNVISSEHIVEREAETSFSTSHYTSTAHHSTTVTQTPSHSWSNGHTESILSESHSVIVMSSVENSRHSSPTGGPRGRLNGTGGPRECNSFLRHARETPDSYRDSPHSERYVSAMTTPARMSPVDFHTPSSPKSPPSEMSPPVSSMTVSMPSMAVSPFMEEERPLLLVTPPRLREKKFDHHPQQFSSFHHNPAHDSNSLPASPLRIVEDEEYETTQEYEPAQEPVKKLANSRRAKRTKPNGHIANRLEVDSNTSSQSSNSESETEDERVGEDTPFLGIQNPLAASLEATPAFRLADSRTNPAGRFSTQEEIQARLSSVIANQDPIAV

[7] = test system: Neuregulin-1 EGF-like domain; experiment: small molecules binding NRG1 EGF domain – biochemical, small-molecule microarray, 635 nm fluorescence, primary screen (AID 1081); conditions: higher = more signal;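 further: binding of the protein to compounds printed on small-molecule microarray slides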
[8] = FRG1 expression reporter modulators in myotubes – cell-based, C2C12 myotubes, firefly/Renilla luciferase, luminescence, FRG1 inhibition for FSHD, primary screen (AID 1084); conditions: FRG1 promoter luciferase, higher = more signal, called active from +8 up or from −8 down
[9] = small molecules captured by biotinylated probe aFST – biochemical, small-molecule microarray, fluorescence 635/667, stem cell growth factor project, primary screen (AID 1086); conditions: higher = more signal;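 further: score merges 667 nm fluorescence with signal-to-noise of each printed compound spot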
[10] = binders of probe aHhip on microarray, primary screen, stem cell growth factor project, biochemical, small-molecule microarray, fluorescence 635/667 (AID 1087); conditions: higher = more signal;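 further: score merges spot fluorescence at 667nm with spot signal to noise ratio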
[11] = test system: PRMT1 (protein arginine N-methyltransferase 1); experiment: small molecules binding arginine methyltransferase PRMT1 – biochemical, small-molecule microarray, 635 nm fluorescence, primary screen (AID 1088); conditions: higher = more signal;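 further: binding of Prmt1 protein to compounds spotted on small-molecule microarray slides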
[12] = growth effects on S. cerevisiae YJM789 – YJM789 clinical isolate, OD600, 24 h, basal, primary screen (AID 1089); conditions: higher = more signal, called active from +8 up or from −8 down;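 further: growth of clinical yeast isolate S. cerevisiae YJM 789 seeded 1000 cells per well; test concentration not given here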
[13] = S. pombe growth modifiers, basal conditions – strain 972, OD600, 24 h, no modulator, primary screen (AID 1090);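 further: basal condition with compound alone and no growth modifier present; test concentration not given here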; conditions: S. pombe 972 growth, higher = more signal, called active from +8 up or from −8 down
[14] = budding yeast growth modifiers under rapamycin – strain BY4716, OD600, 96 h, primary screen (AID 1091); further: test concentration not given here; conditions: S. cerevisiae BY4716 + rapamycin, higher = more signal, called active from +8 up or from −8 down
[15] = target: Torsin-1A-interacting protein 2 (Homo sapiens) (UniProt Q8NFQ8); experiment: small molecules binding lysate-expressed LULL1 – cell lysate, human LULL1 lysate, 635/667 nm fluorescence, primary screen (AID 1092); conditions: small-molecule microarray, hLULL1 lysate binding, 635 nm fluorescence; higher = more signal;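 further: probe is lysate of COS7 cells overexpressing human LULL1; score merges per-feature 667 nm fluorescence with signal-to-noise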
Sequence of Torsin-1A-interacting protein 2 (Homo sapiens) (Q8NFQ8 whole entry, looked up): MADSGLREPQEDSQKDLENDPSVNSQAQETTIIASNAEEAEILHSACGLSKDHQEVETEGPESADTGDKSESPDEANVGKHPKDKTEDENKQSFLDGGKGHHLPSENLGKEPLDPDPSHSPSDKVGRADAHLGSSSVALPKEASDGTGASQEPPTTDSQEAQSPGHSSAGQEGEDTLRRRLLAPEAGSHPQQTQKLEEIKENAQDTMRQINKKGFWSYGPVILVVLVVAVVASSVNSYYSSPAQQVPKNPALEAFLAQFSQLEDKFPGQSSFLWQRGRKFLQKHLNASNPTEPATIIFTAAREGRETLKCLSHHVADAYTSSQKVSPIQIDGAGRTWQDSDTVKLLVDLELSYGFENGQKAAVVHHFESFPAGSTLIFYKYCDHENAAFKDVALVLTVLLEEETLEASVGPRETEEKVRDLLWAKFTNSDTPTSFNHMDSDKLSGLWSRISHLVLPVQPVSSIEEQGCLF

[16] = optical density change of DRC41 E. coli – strain DRC41, OD650, 24 h, E. coli filamentation project, primary screen (AID 1093);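 further: MC1000 strain lacking acrAB efflux and sulA so SOS filamentation is blocked; test concentration not given here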; conditions: E. coli DRC41 growth, higher = more signal, called active from +8 up or from −8 down
[17] = probe aLefty2 binding to arrayed compounds – biochemical, biotinylated probe, 635/667 nm fluorescence, primary screen (AID 1094); conditions: small-molecule microarray, higher = more signal;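 further: score merges spot fluorescence near 667 nm with spot signal-to-noise ratio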
[18] = test system: Noggin (protein binding on small-molecule microarray); experiment: small molecules binding Noggin protein – biochemical, 635/667 nm fluorescence, primary screen (AID 1095); conditions: 635 nm fluorescence, higher = more signal;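 further: score merges 667 nm feature fluorescence with signal to noise over triplicate slides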
[19] = target: Neurogenic locus notch homolog protein 3 (Homo sapiens) (UniProt Q9UM47); experiment: small molecules binding NOTCH3 protein – biochemical, 635/667 nm fluorescence, primary screen (AID 1096); conditions: small-molecule microarray, 635 nm fluorescence, higher = more signal
[20] = probe aEGFR binding to arrayed compounds – biochemical, biotinylated probe, 635/667 nm fluorescence, primary screen (AID 1097); conditions: small-molecule microarray, higher = more signal;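 further: probe is a biotinylated anti-EGFR antibody binding compounds printed on slides; score combines fluorescence near 667 nm and signal to noise of each spot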

SMILES	composite z-score [1]	composite z-score [2]	composite z-score [3]	composite z-score [4]	composite z-score [5]	composite z-score [6]	composite z-score [7]	z-score [8]	composite z-score [9]	composite z-score [10]	composite z-score [11]	z-score [12]	z-score [13]	z-score [14]	composite z-score [15]	z-score [16]	composite z-score [17]	composite z-score [18]	composite z-score [19]	composite z-score [20]
[N-]=[N+]=NCc1ccccc1C[C@]1(C(=O)NCC(O)CO)N=C(c2ccc(OCCCO)cc2)O[C@H]1c1ccccc1 (stereo not given in full)	0.881	0.34	-0.0039	-0.48	-0.316	0.958	0.849	-0.938 (inactive)	0.506	0.158	-0.434	-0.0234 (inactive)	0.559 (inactive)	-1.04 (inactive)	2.62	0.478 (inactive)	0.38	-0.918	-1.29	-0.0758
CCOC(=O)[C@H]1CC=C2CC1C(=O)N1CCC[C@@H]1[C@@H]2O[Si](C)(C)C(C)(C)C (stereo not given in full)	-0.502	-0.0173	-0.221	-0.0337	-1.9	-0.596	-0.415	-0.591 (inactive)	-0.686	-0.0994	-0.295	-2.4 (inactive)	-21.2 (active)	-1.8 (inactive)	0.368	-0.558 (inactive)	-0.376	0.451	-0.979	-0.265
COc1ccc(CCN2C(=O)[C@@]3(c4ccc([N+](=O)[O-])cc4)CC(=O)N(C4CCCCC4)[C@@H]3c3ccc(CO)cc32)cc1	-0.126	0.0269	-0.148	-0.0632	-0.0731	0.0125	1.46	0.912 (inactive)	-0.135	-0.0994	1.09	-1.82 (inactive)	0.701 (inactive)	-1.83 (inactive)	0.479	0.483 (inactive)	-0.0246	0.792	0.441	-0.1
O=C1OCC=C[C@H]2OC34C=CCN(CCN5CCOCC5)C(=O)[C@H]3N(CCCO)C(=O)[C@@H]4[C@@H]12 (stereo not given in full)	-0.206	-0.426	-0.139	-0.02	-0.146	-0.125	0.59	1.78 (inactive)	-0.382	-0.0003	-0.102	0.0736 (inactive)	-0.454 (inactive)	0.238 (inactive)	0.477	0.681 (inactive)	-0.208	0.219	0.314	-0.128
O=C1O[C@H](c2ccccc2)[C@H](c2ccccc2)N2[C@H]1[C@@H](C(=O)Nc1nc3ccccc3s1)[C@]1(C(=O)Nc3ccc(C#CCCO)cc31)[C@H]2c1ccc(OCCO)cc1	-0.379	0.135	0.0401	1.14	1.19	0.887	0.975	-0.0455 (inactive)	0.119	0.224	1.55	0.737 (inactive)	0.933 (inactive)	2.84 (inactive)	3.19	0.0573 (inactive)	-0.137	1.72	1.12	-0.0368
CCCCN1CC=CC23O[C@@H]4C=CCOC(=O)[C@@H]4[C@H]2C(=O)N(CCCCCO)[C@@H]3C1=O (stereo not given in full)	0.219	-0.726	-0.187	-0.32	-0.661	0.967	1.34	-0.333 (inactive)	-0.603	-0.21	-0.0902	-0.404 (inactive)	-0.244 (inactive)	-0.279 (inactive)	3.04	1.34 (inactive)	0.0695	-0.929	-0.445	-0.268
CCOC(=O)[C@H]1C/C=C/C[C@H](C(=O)OCC)C(=O)O[C@H]2[C@@H](OC)O[C@H](CO)[C@@H](OC(=O)Nc3ccc(C#N)cc3)[C@@H]2OC1=O	0.0283	-0.317	-0.0414	0.287	-0.194	1.39	1.02	-0.1 (inactive)	0.143	-0.119	0.595	-1.87 (inactive)	-1.11 (inactive)	32.1 (active)	2.36	1.92 (inactive)	-0.162	0.0435	0.466	-0.382
O=C(NCC(F)(F)F)[C@@H]1c2ccccc2C(=O)N(C2CCCCC2)[C@H]1c1ccc(CO)cc1	-0.176	-0.527	-0.116	0.0931	0.154	1.61	0.611	-1.46 (inactive)	0.249	0.0505	0.311	0.936 (inactive)	0.372 (inactive)	0.963 (inactive)	1.76	0.674 (inactive)	-0.117	0.276	0.254	-0.0987
CN(C)CCCNC(=O)[C@@]1(c2ccc([N+](=O)[O-])cc2)CC(=O)N(C2CCCCC2)[C@@H]1c1ccc(CO)cc1	0.4	0.595	-0.0717	-0.466	-0.513	1.52	0.692	-0.767 (inactive)	-0.114	0.0373	1.54	1.78 (inactive)	-8.13 (active)	-1.97 (inactive)	1.09	0.59 (inactive)	-0.0259	0.0069	0.444	-0.0978
CC(C)(C)OC(=O)CC[C@@]1(C(=O)NCC(O)CO)N=C(c2ccc(OCCCO)cc2)O[C@@H]1c1ccccc1N=[N+]=[N-] (stereo not given in full)	0.119	1.11	0.0599	0.559	1.2	1.97	1.17	2.43 (inactive)	0.552	-0.0618	1.54	1.17 (inactive)	-1.74 (inactive)	4.99 (inactive)	3.76	1.26 (inactive)	0.247	1.04	0.626	0.0773
